# System: Wnt5a (protein binding on small-molecule microarray)
# Experiment: small molecules binding Wnt5a protein – biophysical, small-molecule microarray, 635/667 nm fluorescence, primary screen (AID 1142);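 also: fluorescence read at 667 nm with signal to noise per printed feature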
# Conditions: 635 nm fluorescence, higher = more signal
row,Structure (SMILES),composite z-score
1,CCOC(=O)C1=CC[C@@H](c2ccc(OC)cc2)N(S(=O)(=O)c2ccc(C)cc2)[C@H]1c1ccc(C)cc1,0.151
2,CCOC(=O)C[C@H]1[C@H](OC(=O)Cc2ccc3c(c2)OCO3)[C@@H](NC(=O)c2ccc3ccccc3n2)c2cc(OCCCO)ccc2N1C(=O)Cc1ccc(OC)cc1,0.0586
3,CC(C)(C)N1CC=CC23O[C@@H]4C=CCOC(=O)[C@@H]4[C@H]2C(=O)N(CCO)[C@@H]3C1=O (stereo partly drawn),-0.887
4,CCOC(=O)C1=CC[C@@H](c2ccc(OC)cc2)N(S(=O)(=O)c2ccc(C)cc2)[C@H]1CC,0.174
5,COc1ccc(NN2C(C(O)c3ccc(I)cc3)C=CC3C(=O)N(C4CCCCC4)C(=O)C32)cc1 (stereo not drawn),0.404
6,C=CCOC(=O)[C@H]1[C@@H]2C(=O)O[C@@H](c3ccccc3)[C@@H](c3ccccc3)N2[C@@H](c2ccc(OCCOC(=O)[C@@H]3C[C@@H]4C(=O)N[C@@H](CCCC[N+](C)(C)C)C(=O)N4[C@@H]3c3ccc(O)cc3)cc2)[C@]12C(=O)Nc1ccc(I)cc12,1.02
7,Cc1ccc(S[C@]2(C(=O)NCc3ccccc3)CC(=O)N(Cc3ccccc3C(F)(F)F)[C@@H]2c2ccc(CO)cc2)cc1,-0.666
8,CC(C)=CCCC(C)=CC(O)C1C=CC2C(=O)NC(=O)C2N1Nc1ccccn1 (stereo not drawn),0.827
9,O=C1O[C@H](c2ccccc2)[C@H](c2ccccc2)N2[C@H]1[C@@H](C(=O)O)[C@]1(C(=O)Nc3ccc(C#CCCO)cc31)[C@H]2c1ccc(OCCO)cc1,0.48
10,C=CCN1C(=O)[C@@]2(O[C@@H](CCn3cc([C@H](O)c4ccccc4)nn3)[C@H]([Si](C)(C)c3ccc(OC)cc3)[C@H]2C)c2cc(N3C(=O)c4cccc5cccc3c45)ccc21,-0.654
11,NC(=O)NCC#Cc1ccc2c(c1)[C@]1(C(=O)N2)[C@H](c2ccc(OCCO)cc2)N2[C@H](c3ccccc3)[C@H](c3ccccc3)OC(=O)[C@H]2[C@@H]1C(=O)O,-0.129
12,CO[C@H]1O[C@H](CO)[C@@H](OC(=O)Nc2ccc3c(c2)OCO3)[C@H](OC(=O)Nc2ccccc2-c2ccccc2)[C@H]1OC(=O)Nc1ccccc1-c1ccccc1,1.07
13,CC1CC/C=C\[C@H]2OC34C=CCN(c5ccc6ccccc6c5)C(=O)[C@H]3N(C(C)CO)C(=O)[C@@H]4C2C(=O)O1 (stereo partly drawn),-0.786
14,COC(=O)[C@@]1(Cc2ccc(OC)cc2)[C@H]2c3cc(C(=O)N4CCCC4)n(Cc4ccc(C(F)(F)F)nc4)c3C[C@H]2CN1C(=O)c1ccccc1,0.426
15,Cc1ccc(C(C)CC(O)C2C=CC3C(=O)N(C)C(=O)C3N2Nc2ccccc2)o1 (stereo not drawn),0.342
16,C=CC[C@@]1(C(=O)N(C)C)N=C(c2ccc(OCCCO)cc2)O[C@@H]1c1ccccc1CN=[N+]=[N-],0.615
17,COC(=O)[C@@]1(Cc2ccccc2)[C@H]2c3cc(C(=O)N4CCCC4)n(Cc4ccc(OC)c(OC)c4)c3C[C@H]2CN1C(=O)c1ccccc1,0.56
18,N#Cc1ccc(NN2C(C(O)C3CC=CCC3)C=CC3C(=O)N(c4ccccc4)C(=O)C32)cc1 (stereo not drawn),0.223
19,C=C(C)[C@@H]1CC=C(C(O)C2C=CC3C(=O)N(c4ccccc4)C(=O)C3N2Nc2ccc([N+](=O)[O-])cc2)CC1 (stereo partly drawn),0.331
20,COc1ccc([Si](C)(C)[C@H]2[C@H](CCO)O[C@@]3(C(=O)N(Cc4cccc(N(C=O)c5ccccc5)c4)c4ccccc43)[C@@H]2C)cc1,0.313
21,CCCCC(O)C1C=CC2C(=O)N(c3ccccc3)C(=O)C2N1Nc1ccc([N+](=O)[O-])cc1 (stereo not drawn),0.044
22,COc1ccc([Si](C)(C)[C@@H]2[C@@H](CC(=O)N3CCC[C@H]3CO)O[C@]3(C(=O)N(Cc4ccc(N5CCOC5=O)cc4)c4ccccc43)[C@H]2C)cc1,-0.014
23,CC(C)NC(=O)[C@@H]1c2ccccc2C(=O)N(Cc2ccccc2C(F)(F)F)[C@H]1c1ccc(CO)cc1,-0.0854
24,CCCCCC1=C2CNC(Cc3ccccc3)(C(=O)OC)C=C2C(C)C1=O (stereo not drawn),-0.176
25,CN(C)c1ccc(C(O)C2C=CC3C(=O)N(Cc4ccccc4)C(=O)C3N2n2cnnc2)cc1 (stereo not drawn),-0.347
26,O=C(NCC(O)CO)[C@@]1(CCS(=O)(=O)c2ccccc2)N=C(c2ccc(OCCCO)cc2)O[C@H]1c1ccccc1 (stereo partly drawn),0.274
27,COCCCNC(=O)[C@@H]1c2ccccc2C(=O)N(Cc2ccc(OC(F)(F)F)cc2)[C@H]1c1ccc(CO)cc1,0.53
28,Cc1ccc(F)cc1S(=O)(=O)N[C@H]1CCN(Cc2ccc(OC(C)C)cc2)C1,-0.223
